About 83,000 compounds went through this panel and 20% of them were active in at least one assay; those are over-represented in the sample as a whole.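 48-hour exposure, single concentration, 96-well plates; percent growth endpoint where 0 means no net growth. Active: below 10.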 The source made the active and inactive calls.

The subject of the first assay is SK-OV-3 ovarian. As to the kind of experiment: NCI-60 one-dose screen, 48 h (100 = growth as untreated, 0 = no growth, -100 = all killed). To be noted: 10 µM unless noted.
As for `Nc1c(C(=O)Nc2cccc(C(F)(F)F)c2)sc2nc3c(cc12)CCCCC3`, the growth was -21.4% (active). In the case of `O=C(CN1CCN(c2cc3c(cc2F)c(=O)c(C(=O)O)cn3C2CC2)CC1)Nc1ccc(C(=O)/C=C/c2ccccc2)cc1`, the growth is 93.6% (inactive). On to `Cc1cc(Cl)ccc1OC(C)C(=O)Nc1nnc(C2CC2)s1` (configuration not stated), for which the growth was 103% (inactive).

With `COc1ccc(/C(=N/O)c2cc(F)c(F)c(OC)c2F)cc1O`, the growth is 17.3% (inactive). `CSc1ccccc1C#C/C=C\C#Cc1ccccc1N1CCCCC1=O`: the growth was 109% (inactive). With `CCCCCCC[C@@H](O)CC(=O)N[C@H](CCCCN)C(=O)N[C@H](Cc1c[nH]c2ccccc12)C(=O)NC(CCCCN)C(=O)N[C@H](CC(C)C)C(=O)N[C@H](Cc1ccccc1)C(=O)N[C@H](CCCCN)C(=O)N[C@H](CCCCN)C(=O)N[C@H](CC(C)C)C(=O)N1CCCC1C(=O)N[C@H](CCCCN)C(=O)N[C@H](Cc1ccccc1)C(=O)N[C@H](CC(C)C)C(=O)N[C@H](Cc1c[nH]cn1)C(=O)N[C@H](CC(C)C)C(=O)N[C@H](C)C(=O)N[C@H](CCCCN)C(=O)N[C@H](CCCCN)C(=O)N[C@H](Cc1ccccc1)C(=O)O` (some centres not stated), the growth was -62.8% (active). Same read-out and setting: under `Cc1ccc2c(c1)ncn2-c1ncnc2c1CC(C)c1ccccc1N2C` (configuration not stated) stands 29.6% (inactive); under `CCOC(=O)c1cc(/C(=N\O)c2cc(OC)c(OC)c(OC)c2)n2c(C)cccc12`, 38.4% (inactive). For `Nc1c(C(=O)Nc2cccc(C(F)(F)F)c2)sc2nc3c(cc12)CCCCCC3`, the growth is 2.08% (active). As for `Cc1ccc(Cn2c(-c3cccs3)nc3ccccc32)cc1`, the growth was 100% (inactive). Still for that read-out and setting: the result for `CCC(=O)Oc1ccc2c(c1)CC[C@@H]1[C@@H]2CC[C@]2(C)C[C@H](OC(=O)CC)C[C@@H]12` reads 56% (inactive); that for `COc1ccc2c(c1)C(C)Cc1c(N(C)C)ncnc1N2C` (configuration not stated), 30% (inactive); that for `Cc1cc2c(C(C)C)c(O)c(O)c(C=NCCCCCCC(=O)O)c2c(O)c1-c1c(C)cc2c(C(C)C)c(O)c(O)c(C=NCCCCCCC(=O)O)c2c1O`, 63.7% (inactive). Same read-out and setting: the result for `COC(=O)CCCCCCN=Cc1c(O)c(O)c(C(C)C)c2cc(C)c(-c3c(C)cc4c(C(C)C)c(O)c(O)c(C=NCCCCCCC(=O)OC)c4c3O)c(O)c12` reads 64.8% (inactive). Regarding `C=CCc1cc(Cl)cc2c(OC(C)=O)c(C(C)=O)c(-c3ccccc3)nc12`, the growth was 99.9% (inactive).

Consider `CCN1C(=O)N[C@H]2[C@@H]3NC(=O)c4ccc(Cl)n4[C@@H]3C[C@]21O`, for which the growth was 28.6% (inactive).

For the compound `CN(C)C1CCC(NC2=CC(=O)C=CC2=O)CC1` (configuration not stated), the growth was 119% (inactive). The same measure, in the same setting: under `CN1C(=O)[C@H]2c3c1cccc3[C@@]13NC(=O)O[C@H]1[C@H](CCC3(C)C)C2(C)C` stands 120% (inactive); under `COc1ccc(/C=C2\CCCC3=C2NC(C)=NC3c2ccc(OC)c(OC)c2)cc1OC` (configuration not stated), 6.97% (active).

Take `O=C(c1ccncc1)N1N=C(c2ccc(Cl)cc2)CC1c1c[nH]c2ccccc12` (configuration not stated): the growth is 84.2% (inactive). The same measure, in the same setting: under `Cc1nn(-c2ccc(Cl)cc2)c(=O)n1CCOc1ccccc1Cl` stands 92.9% (inactive); under `Cc1cc2c(c(=O)o1)C(c1ccc(OC(=O)N3CCOCC3)cc1)C(C#N)=C(N)O2` (configuration not stated), 101% (inactive); under `O=C(COc1ccccc1)N1N=C(c2ccc(Cl)cc2)CC1c1c[nH]c2ccccc12` (configuration not stated), 81.4% (inactive).

Take `CC[C@H](C)[C@H]1NC(=O)[C@@H](N[C@](C)(O)[C@@H](N)CC(C)C)[C@@H](C)OC(=O)[C@H](Cc2ccc(OC)cc2)N(C)C(=O)[C@@H]2CCCN2C(=O)[C@H](CC(C)C)NC(=O)[C@@H](C)C(=O)[C@H](C(C)C)OC(=O)C[C@@H]1O`: the growth is -13% (active).

The test system of the next assay is IGROV1 ovarian. The assay is described as above. Conditions: 10 µM unless noted.
Regarding `N=C(N)c1ccc(-c2ccc(-c3ccc(Cl)cc3)o2)nc1`, the growth was -60.6% (active). The same measure, in the same setting: the result for `NC(=O)c1c(NC(=O)c2ccc(OCC3CCCO3)cc2)sc2c1CCCC2` (configuration not stated) reads -23.3% (active).

For `Cc1cc(-c2ccccc2)c(C)n1Cc1ccc(Cl)cc1`, the growth was 50.4% (inactive). The same measure, in the same setting: the result for `Clc1cccc(Cl)c1Cn1c(-c2cncs2)nc2ccccc21` reads 82.6% (inactive); that for `Cc1ccc(Cn2c(-c3nonc3N)nc3ccccc32)cc1`, 67.2% (inactive); that for `CC/C(=C(\c1ccc(O)cc1)c1ccc(OCCN(C)CCN(C)C(=O)CCC(=O)c2c(C)[nH]c(/C=C3\N=C(c4ccc[nH]4)C=C3OC)c2C)cc1)c1ccccc1`, 81.6% (inactive). With `NC(N)=NC(N)=Nc1ccccc1-c1ccccc1`, the growth is 110% (inactive).

Consider `COc1cc(/C=C/C(=O)c2ccc(NC(=O)CN3CCN(c4cc5c(cc4F)c(=O)c(C(=O)O)cn5C4CC4)CC3)cc2)cc(OC)c1OC`, for which the growth was -1.19% (active). As for `COc1ccc(-c2nc(-c3ccccc3)c(-c3ccccc3)n2C2CC2)cc1OC1CCCCC1`, the growth was 63.1% (inactive). For `CCOC(=O)[C@H](CSSc1ncnc2cc[nH]c12)NC(=O)[C@@H](C)c1ccc2cc(OC)ccc2c1`, the growth is 41.3% (inactive). Same read-out and setting: under `COC(=O)c1ccc2nc(-c3cc4ccccc4n3C)n(CCCCOc3cc4c(cc3OC)C(=O)N3CCC[C@H]3C=N4)c2c1` stands -68.2% (active). On to `COc1cc2c(cc1OC)C1(C)N(CC2)C(=O)OC1(C)C` (configuration not stated), for which the growth was 109% (inactive). The same measure, in the same setting: the result for `CN1CCN(c2ccc3cc(-c4nc5ccccc5[nH]4)c(=O)oc3c2)CC1` reads 79.9% (inactive). As for `COC1=CC(c2ccc[nH]2)=N/C1=C\c1[nH]c(C)c(CCCn2cc(CCCCCCCCC[C@@H]3Cc4cc(O)ccc4C4CC[C@]5(C)[C@@H](O)CC[C@H]5C43)nn2)c1C` (some centres not stated), the growth is 78.1% (inactive). Still for that read-out and setting: under `O=C(CN1CCN(c2cc3c(cc2F)c(=O)c(C(=O)O)cn3C2CC2)CC1)Nc1ccc(C(=O)/C=C/c2ccccc2)cc1` stands 42.9% (inactive); under `Cc1cc(Cl)ccc1OC(C)C(=O)Nc1nnc(C2CC2)s1` (configuration not stated), -51.7% (active). With `COc1ccc(/C(=N/O)c2cc(F)c(F)c(OC)c2F)cc1O`, the growth is 50.6% (inactive). In the case of `COc1ccc(C(=O)c2cc(OC)c(OC)c(OC)c2)cc1/C=C/C(=O)c1ccc2c(c1)OCO2`, the growth was 16.9% (inactive).

For the compound `CSc1ccccc1C#C/C=C\C#Cc1ccccc1N1CCCCC1=O`, the growth was -29.6% (active). Same read-out and setting: under `CCCCCCC[C@@H](O)CC(=O)N[C@H](CCCCN)C(=O)N[C@H](Cc1c[nH]c2ccccc12)C(=O)NC(CCCCN)C(=O)N[C@H](CC(C)C)C(=O)N[C@H](Cc1ccccc1)C(=O)N[C@H](CCCCN)C(=O)N[C@H](CCCCN)C(=O)N[C@H](CC(C)C)C(=O)N1CCCC1C(=O)N[C@H](CCCCN)C(=O)N[C@H](Cc1ccccc1)C(=O)N[C@H](CC(C)C)C(=O)N[C@H](Cc1c[nH]cn1)C(=O)N[C@H](CC(C)C)C(=O)N[C@H](C)C(=O)N[C@H](CCCCN)C(=O)N[C@H](CCCCN)C(=O)N[C@H](Cc1ccccc1)C(=O)O` (some centres not stated) stands -29.4% (active); under `Cc1ccc2c(c1)ncn2-c1ncnc2c1CC(C)c1ccccc1N2C` (configuration not stated), 16.3% (inactive); under `CCOC(=O)c1cc(/C(=N\O)c2cc(OC)c(OC)c(OC)c2)n2c(C)cccc12`, 52.5% (inactive). Turning to `Nc1c(C(=O)Nc2cccc(C(F)(F)F)c2)sc2nc3c(cc12)CCCCCC3`, the growth is 14.6% (inactive). For `Cc1ccc(Cn2c(-c3cccs3)nc3ccccc32)cc1`, the growth is 81.8% (inactive). Take `CCC(=O)Oc1ccc2c(c1)CC[C@@H]1[C@@H]2CC[C@]2(C)C[C@H](OC(=O)CC)C[C@@H]12`: the growth was 77.6% (inactive).

For the compound `COc1ccc2c(c1)C(C)Cc1c(N(C)C)ncnc1N2C` (configuration not stated), the growth is 54.4% (inactive).

As for `Cc1cc2c(C(C)C)c(O)c(O)c(C=NCCCCCCC(=O)O)c2c(O)c1-c1c(C)cc2c(C(C)C)c(O)c(O)c(C=NCCCCCCC(=O)O)c2c1O`, the growth is 28.6% (inactive).

Take `COC(=O)CCCCCCN=Cc1c(O)c(O)c(C(C)C)c2cc(C)c(-c3c(C)cc4c(C(C)C)c(O)c(O)c(C=NCCCCCCC(=O)OC)c4c3O)c(O)c12`: the growth was 29.3% (inactive). The same measure, in the same setting: the result for `C=CCc1cc(Cl)cc2c(OC(C)=O)c(C(C)=O)c(-c3ccccc3)nc12` reads 82.3% (inactive). For the compound `CCN1C(=O)N[C@H]2[C@@H]3NC(=O)c4ccc(Cl)n4[C@@H]3C[C@]21O`, the growth was 1.44% (active). The same measure, in the same setting: under `CN(C)C1CCC(NC2=CC(=O)C=CC2=O)CC1` (configuration not stated) stands 105% (inactive). On the same count and under the same terms, the result for `CN1C(=O)[C@H]2c3c1cccc3[C@@]13NC(=O)O[C@H]1[C@H](CCC3(C)C)C2(C)C` reads 107% (inactive).

On to `COc1ccc(/C=C2\CCCC3=C2NC(C)=NC3c2ccc(OC)c(OC)c2)cc1OC` (configuration not stated), for which the growth is 24.4% (inactive).

Turning to `O=C(c1ccncc1)N1N=C(c2ccc(Cl)cc2)CC1c1c[nH]c2ccccc12` (configuration not stated), the growth was 79.3% (inactive). `Cc1nn(-c2ccc(Cl)cc2)c(=O)n1CCOc1ccccc1Cl`: the growth is 117% (inactive). Same read-out and setting: the result for `Cc1cc2c(c(=O)o1)C(c1ccc(OC(=O)N3CCOCC3)cc1)C(C#N)=C(N)O2` (configuration not stated) reads 107% (inactive); that for `O=C(COc1ccccc1)N1N=C(c2ccc(Cl)cc2)CC1c1c[nH]c2ccccc12` (configuration not stated), 30.2% (inactive). Still for that read-out and setting: the result for `CC[C@H](C)[C@H]1NC(=O)[C@@H](N[C@](C)(O)[C@@H](N)CC(C)C)[C@@H](C)OC(=O)[C@H](Cc2ccc(OC)cc2)N(C)C(=O)[C@@H]2CCCN2C(=O)[C@H](CC(C)C)NC(=O)[C@@H](C)C(=O)[C@H](C(C)C)OC(=O)C[C@@H]1O` reads -13.4% (active).

The values above are taken from PubChem BioAssay (NCI).
